From PubChem BioAssay AID485346 (Sanford-Burnham Center for Chemical Genomics, 2010)
In all, about 330,000 compounds went through this assay and about 10,000 (3%) were called active.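 The calls were made as follows: active = inhibition of at least 50% at 8 µM in the primary screen; inactive = the rest.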 The sample as a whole holds a higher share of actives than the screen did.

Biological target: Protein Mdm4 (Homo sapiens) + E3 ubiquitin-protein ligase Mdm2 (Homo sapiens) (UniProt O15151+Q00987)
Assay: inhibitors of human Mdm2-MdmX association, primary screen, cell-based, luminescence, split luciferase, SaOS-2, uHTS (AID 485346)
Details: SaOS-2 split-luciferase Mdm2/MdmX complementation, at 8 µM, hits give high values

Protein Mdm4 (Homo sapiens) + E3 ubiquitin-protein ligase Mdm2 (Homo sapiens), sequence (O15151 whole entry, looked up): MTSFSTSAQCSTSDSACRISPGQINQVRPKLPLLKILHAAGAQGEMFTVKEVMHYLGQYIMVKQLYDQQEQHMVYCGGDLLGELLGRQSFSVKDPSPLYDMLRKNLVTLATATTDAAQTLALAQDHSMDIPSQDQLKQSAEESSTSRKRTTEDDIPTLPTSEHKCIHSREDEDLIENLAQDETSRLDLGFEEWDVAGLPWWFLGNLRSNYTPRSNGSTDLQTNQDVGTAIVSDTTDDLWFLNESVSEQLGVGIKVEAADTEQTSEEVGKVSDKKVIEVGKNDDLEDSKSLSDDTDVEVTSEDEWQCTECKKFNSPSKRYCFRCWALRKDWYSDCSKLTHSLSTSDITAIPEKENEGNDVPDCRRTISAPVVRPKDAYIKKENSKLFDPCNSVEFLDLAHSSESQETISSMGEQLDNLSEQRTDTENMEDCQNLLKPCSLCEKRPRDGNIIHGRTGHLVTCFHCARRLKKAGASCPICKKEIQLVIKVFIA
Protein Mdm4 (Homo sapiens) + E3 ubiquitin-protein ligase Mdm2 (Homo sapiens), sequence (Q00987 whole entry, looked up): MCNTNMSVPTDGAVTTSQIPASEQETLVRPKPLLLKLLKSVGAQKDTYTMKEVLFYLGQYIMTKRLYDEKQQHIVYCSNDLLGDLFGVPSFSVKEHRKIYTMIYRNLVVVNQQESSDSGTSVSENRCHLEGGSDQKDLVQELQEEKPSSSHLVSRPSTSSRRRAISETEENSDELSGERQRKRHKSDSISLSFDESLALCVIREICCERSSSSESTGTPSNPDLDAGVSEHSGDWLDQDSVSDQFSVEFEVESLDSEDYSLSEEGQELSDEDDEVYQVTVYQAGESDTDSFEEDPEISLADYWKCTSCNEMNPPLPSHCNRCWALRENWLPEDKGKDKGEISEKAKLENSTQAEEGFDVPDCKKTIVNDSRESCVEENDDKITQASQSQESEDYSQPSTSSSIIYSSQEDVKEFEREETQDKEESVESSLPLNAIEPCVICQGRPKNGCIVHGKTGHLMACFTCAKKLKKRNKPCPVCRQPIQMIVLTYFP

Row | SMILES | inhibition
1 | CCN1C(=NCc2ccc(OC)cc2)N[C@@H](CCc2ccccc2)[C@H](C(=O)NCc2ccc(OC)cc2)[C@H]1C | 14.2% (inactive)
2 | CCCc1ccc(OCCNC(=O)c2ccco2)cc1 | -4.69% (inactive)
3 | O=C(CSc1nncn1-c1cccnc1)N1CCOCC1 | -14.1% (inactive)
4 | O=C(NN1C(=O)C2C(C1=O)C1C=CC2C12CC2)c1ccccc1Cl (stereo not drawn) | 4.22% (inactive)
5 | c1ccc2c(NCC3CCCO3)nc(-c3ccncc3)nc2c1 (stereo not drawn) | -16.8% (inactive)
6 | COc1ccc(C(=O)O/N=C(\N)Cc2ccc(Cl)cc2Cl)cc1OC | 97.2% (active)
7 | O=C(NCc1ccccc1Cl)C(=O)NCC1CCCN1S(=O)(=O)c1cccs1 (stereo not drawn) | 2.29% (inactive)
8 | CC(C)c1nccn1S(=O)(=O)c1cc([N+](=O)[O-])ccc1Cl | 25.4% (inactive)
9 | CCc1cc2cc(OC)ccc2nc1SCC(=O)Nc1cc(OC)c(OC)cc1C(=O)O | 17% (inactive)
10 | Cc1cc(C)nc(SCC(=O)N(C)C)n1 | -9.55% (inactive)
11 | O=C1Nc2cc(C(=O)N3CCC(N4CCCCC4)CC3)ccc2S/C1=C\c1ccccc1 | 54.5% (active)
12 | Cc1cn(COC/C=C/c2ccccc2)c(=O)[nH]c1=O | 7.02% (inactive)
13 | CCc1nn(-c2cc(Oc3cccc4ccccc34)nc(-c3ccccc3)n2)c(N)c1C#N | 86.8% (active)
14 | CCCOc1ccc(C2NC(=O)NC(c3ccccc3)=C2C(C)=O)cc1OCC (stereo not drawn) | 14.8% (inactive)
15 | Cc1cc2oc3ccc(NCCC4CCCN4C)cc3c(=O)c2cc1C (stereo not drawn) | 90% (active)
16 | COc1cccc(OCc2nnc3n2N=C(c2ccccc2)C(CC(=O)O)S3)c1 (stereo not drawn) | -4% (inactive)
17 | C/C(=N\N=C(N)N)c1ccc(Cl)cc1 | 52% (active)
18 | Cc1ccc(S(=O)(=O)N2CC(O)C[C@H]2C(=O)OCC(=O)Nc2ccc(N3CCOCC3)cc2)cc1C (stereo partly drawn) | 31.1% (inactive)
19 | Cc1c(NC(=O)C(C)OC(=O)c2ccccc2O)c(=O)n(-c2ccccc2)n1C (stereo not drawn) | 13.1% (inactive)
20 | Cc1ccc(N(Cc2ccc(C(=O)Nc3ccccc3C(=O)NCc3ccco3)cc2)S(C)(=O)=O)cc1C | 38.7% (inactive)
21 | O=C(Nc1ccncc1)c1c(F)cccc1F | 52.1% (active)
22 | Cc1cccc(N2CCN(C(=O)c3cc4c(=O)[nH]c5ccccc5c4n3C)CC2)c1C | 40.5% (inactive)
23 | CN(Cc1cccs1)C(=O)Cc1c[nH]c2ccccc12 | -16.7% (inactive)
24 | CCC(C)NC(=O)c1cc(Cl)ccc1OC (stereo not drawn) | 2.55% (inactive)
25 | CC(OC(=O)c1ccc(-n2cnnn2)cc1)C(=O)NCc1ccccc1 (stereo not drawn) | 8.29% (inactive)
26 | Cc1nc(Nc2ccccc2F)c2nnn(Cc3ccccc3Cl)c2n1 | 4.88% (inactive)
27 | Cc1ccc(-c2ccc(=O)n(Cc3ccc(F)cc3Cl)n2)cc1 | -15.3% (inactive)
28 | C/C(=N\NC(=O)Cc1ccc(Br)cc1)c1cccnc1 | 9.71% (inactive)
